{"source": "PubChem BioAssay AID2796", "about": "(The Scripps Research Institute Molecular Screening Center, 2010)", "note": "In all, about 320,000 compounds went through this assay and about 8,000 (2.5%) were called active. No stated cut-off is given here; in the data, active means activation above about 47%; inactive means the rest. What follows is part of a selection rich in actives, with near analogues and random picks from the rest.", "data": [{"biological_target": "Aryl hydrocarbon receptor (Homo sapiens) (UniProt P35869)", "sequence (P35869 whole entry, looked up)": "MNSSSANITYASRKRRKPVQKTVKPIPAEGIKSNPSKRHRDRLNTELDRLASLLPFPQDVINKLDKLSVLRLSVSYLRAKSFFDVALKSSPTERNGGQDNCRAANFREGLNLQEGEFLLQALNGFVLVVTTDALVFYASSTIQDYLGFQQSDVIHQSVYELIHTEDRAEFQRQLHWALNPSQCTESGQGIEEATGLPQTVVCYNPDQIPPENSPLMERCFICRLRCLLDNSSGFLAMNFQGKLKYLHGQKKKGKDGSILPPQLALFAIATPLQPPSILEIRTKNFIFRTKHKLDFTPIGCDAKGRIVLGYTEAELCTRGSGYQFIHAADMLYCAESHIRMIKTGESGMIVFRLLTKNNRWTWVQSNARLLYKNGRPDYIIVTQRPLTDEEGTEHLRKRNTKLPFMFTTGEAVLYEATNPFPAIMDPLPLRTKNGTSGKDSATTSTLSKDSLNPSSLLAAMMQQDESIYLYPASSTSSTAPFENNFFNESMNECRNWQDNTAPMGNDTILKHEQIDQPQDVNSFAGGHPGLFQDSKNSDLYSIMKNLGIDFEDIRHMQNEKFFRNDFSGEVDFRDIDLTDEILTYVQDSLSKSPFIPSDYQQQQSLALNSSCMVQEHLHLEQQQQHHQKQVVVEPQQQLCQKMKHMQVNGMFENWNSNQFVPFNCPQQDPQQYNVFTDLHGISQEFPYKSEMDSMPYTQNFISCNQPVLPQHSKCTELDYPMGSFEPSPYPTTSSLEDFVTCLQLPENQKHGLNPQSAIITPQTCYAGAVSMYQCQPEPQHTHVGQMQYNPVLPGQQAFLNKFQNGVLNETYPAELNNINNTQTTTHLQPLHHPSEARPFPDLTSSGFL", "assay": "AHR activators, primary screen, cell-based, luminescence, luciferase reporter, human (AID 2796);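 further: 0% = vehicle wells and 100% = reference agonist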", "conditions": "AHR-responsive luciferase reporter cells, at 5 µM, active compounds read high", "values": [{"smiles": "Cn1ncc(Br)c1C(=O)NC1CCCC1", "activation": "-3.04% (inactive)"}, {"smiles": "Cc1cccc(OCC(O)CN2CCN(CCN3C(=O)c4cccc5cccc(c45)C3=O)CC2)c1C", "note": "(stereo not given)", "activation": "1.57% (inactive)"}, {"smiles": "CS(=O)(=O)N1CCCC(C(=O)N2CCOCC2)C1", "note": "(stereo not given)", "activation": "-4.42% (inactive)"}, {"smiles": "Cc1cc(=O)oc2cc(OCC(=O)Nc3nnc(C4CC4)s3)ccc12", "activation": "9.3% (inactive)"}, {"smiles": "C[C@]12CC[C@H](O)CC1=CCC1C2CC[C@@]2(C)C1CC[C@@H]2NC(=O)CCC(=O)O", "note": "(stereo not given in full)", "activation": "-0.38% (inactive)"}, {"smiles": "CC(C)(C)C1CCC(=NNC(=O)c2ccc(Br)o2)CC1", "note": "(stereo not given)", "activation": "9.69% (inactive)"}, {"smiles": "O=C(NCc1cccc(Cl)c1)C1CCC(=O)N(C2CC2)C1", "note": "(stereo not given)", "activation": "7.52% (inactive)"}, {"smiles": "CC1(C)Oc2ccc(C(=O)N3CCOCC3)cc2N(CC(=O)Nc2ccccc2)C1=O", "activation": "1.48% (inactive)"}, {"smiles": "Cc1cc(=O)[nH]c(N/N=C/c2ccc3c(c2)OCCO3)n1", "activation": "14.6% (inactive)"}, {"smiles": "COc1ccc(N2C(=O)C3C(C2=O)C(C(=O)c2ccccc2)N2CCCC32)cc1", "note": "(stereo not given)", "activation": "5.21% (inactive)"}, {"smiles": "CC(C)CC(=O)NC(=S)Nc1ccc(F)cc1F", "activation": "-1.68% (inactive)"}, {"smiles": "O=C(O)c1ccccc1C(=O)Nc1nc(-c2ccccc2)cs1", "activation": "1.84% (inactive)"}, {"smiles": "CCCn1c(CCNc2nc(-c3ccc(OC)cc3)cs2)nc2ccccc21", "activation": "15% (inactive)"}, {"smiles": "Cc1nc(-c2ccc(Cl)cc2)sc1C(=O)CBr", "activation": "54.9% (active)"}, {"smiles": "S=C(NCCc1ccccc1)Nc1ccccc1", "activation": "1.89% (inactive)"}, {"smiles": "Cc1ccc(S(=O)(=O)c2nc(NCCCn3ccnc3)sc2Cl)cc1", "activation": "9.5% (inactive)"}, {"smiles": "CCc1nn(CC(=O)N2CCN(c3cc(C)ccc3C)CC2)c(=O)c2cc3occc3n12", "activation": "4.48% (inactive)"}, {"smiles": "CCOC(=O)c1cc(S(=O)(=O)NCCc2ccc(OC)c(OC)c2)cn1C", "activation": "1.77% (inactive)"}, {"smiles": "CC(=O)C1=C(O)C(=O)N(c2cccnc2)C1c1ccc([N+](=O)[O-])cc1", "note": "(stereo not given)", "activation": "-2.61% (inactive)"}, {"smiles": "O=C(Nc1nnc(-c2ccccc2)o1)c1cccc(S(=O)(=O)N2CCOCC2)c1", "activation": "2.09% (inactive)"}, {"smiles": "CCOc1ccccc1NC(=O)Nc1cc(OC)ccc1OC", "activation": "71% (active)"}, {"smiles": "Cc1ccccc1N1CCN(C2CCCN(C(=O)c3cn4c(C)cccc4n3)C2)CC1", "note": "(stereo not given)", "activation": "1.46% (inactive)"}, {"smiles": "CC1CCN(c2ccc([N+](=O)[O-])c(SCCO)c2)CC1", "activation": "13.1% (inactive)"}, {"smiles": "CCOC(=O)c1nnn(-c2nonc2-n2cccc2)c1CN1CCC(C(=O)OCC)CC1", "activation": "0.56% (inactive)"}, {"smiles": "CCC(C)NC(=O)C1c2ccccc2C(=O)N1Cc1ccccc1", "note": "(stereo not given)", "activation": "0.97% (inactive)"}, {"smiles": "O=C(CCNS(=O)(=O)c1ccccc1C(F)(F)F)NCc1ccc2c(c1)OCO2", "activation": "4.67% (inactive)"}, {"smiles": "CC(=O)Oc1ccccc1C(=O)Nc1ncc([N+](=O)[O-])s1", "activation": "6.57% (inactive)"}, {"smiles": "CCOC(=O)N1CCN(C(=O)c2cc3c(-c4ccc(Cl)cc4)nn(C)c3s2)CC1", "activation": "89.2% (active)"}, {"smiles": "Fc1ccc(-c2csc(-c3ccc(C4SCCS4)cc3)n2)cc1F", "activation": "27.6% (inactive)"}, {"smiles": "Cc1ccc(C(=O)Nc2ccc3c(c2)OCO3)cc1S(=O)(=O)N1CCCCC1", "activation": "38.4% (inactive)"}, {"smiles": "CC(=O)c1cc2c(cc1N)OCO2", "activation": "6.34% (inactive)"}, {"smiles": "Cn1nc(-c2ccccc2)c(-c2nc(-c3ccc(Cl)cc3)no2)c1Cl", "activation": "-1.35% (inactive)"}, {"smiles": "Fc1cccc(CSc2nnc3ccc(-c4ccncc4)nn23)c1", "activation": "4.81% (inactive)"}, {"smiles": "Cn1c(=O)c(C(=O)Nc2ncccn2)c(O)c2ccccc21", "activation": "66.7% (active)"}, {"smiles": "CN1CCN(c2ccc([N+](=O)[O-])c(Sc3nc4ccccc4[nH]3)c2)CC1", "activation": "50% (active)"}, {"smiles": "COc1ccccc1/C=N/Nc1nc(C)c(C(C)=O)s1", "activation": "33.6% (inactive)"}, {"smiles": "O=C(NC(C(=O)NCCN1CCOCC1)C12CC3CC(CC(C3)C1)C2)C1CCCCC1", "note": "(stereo not given)", "activation": "2.26% (inactive)"}, {"smiles": "CC1(C)C(C=C(Cl)Cl)C1C(=O)NC(O)C(=O)c1ccccc1", "note": "(stereo not given)", "activation": "-1.26% (inactive)"}, {"smiles": "COC(=O)c1[nH]c2ccccc2c1NC(=O)CN1CCCc2ccccc21", "activation": "74.4% (active)"}, {"smiles": "CN(C)CCN(C(=O)C1CCCCC1)c1nc2cc3c(cc2s1)OCO3", "activation": "4.17% (inactive)"}, {"smiles": "Fc1ccc2nc(Nc3nc4c(s3)CCCC4)sc2c1", "activation": "49.8% (active)"}, {"smiles": "NC(=O)C1=C[C@H](c2csc3ccccc23)C[C@H](OCc2ccc(CO)cc2)O1", "activation": "0.39% (inactive)"}, {"smiles": "O=C(CCc1c[nH]c2ccccc12)NCCOc1ccccc1", "activation": "2.6% (inactive)"}, {"smiles": "O=c1[nH]c(N2CCOCC2)nc2ccccc12", "activation": "2.44% (inactive)"}, {"smiles": "COc1cc(Cl)ccc1OCc1cc(C(=O)N2CC[C@@H]3CCCC[C@H]3C2)no1", "activation": "6.28% (inactive)"}, {"smiles": "Cc1ccc(Nc2nnc(SCC(=O)c3cc4ccccc4o3)s2)cc1C", "activation": "52.8% (active)"}, {"smiles": "CCOc1ncccc1C(=O)NNC(=O)c1cccc(S(=O)(=O)Nc2ccccc2OC)c1", "activation": "-1.36% (inactive)"}, {"smiles": "Cn1c(SCC(=O)c2ccc(F)cc2)nnc1-c1ccccn1", "activation": "-0.55% (inactive)"}, {"smiles": "CN(CC(=O)Nc1ccc(Cl)cc1)CC(=O)Nc1cccc2ccccc12", "activation": "5.21% (inactive)"}, {"smiles": "COc1cc(/C=N/N=C(\\N)c2nonc2N)cc(OC)c1OC", "activation": "91.3% (active)"}, {"smiles": "CN(Cc1cccc2ncccc12)C(=O)CC1C(=O)NCCN1Cc1ccc(F)cc1", "note": "(stereo not given)", "activation": "-0.17% (inactive)"}, {"smiles": "COc1cccc(-c2nn(C)c3sc(C(=O)N4CCN(c5ccccc5)CC4)cc23)c1", "activation": "9.25% (inactive)"}, {"smiles": "NS(=O)(=O)c1ccc(NC(=S)NC(=O)c2cccnc2)cc1", "activation": "56.7% (active)"}, {"smiles": "Cc1[nH]c2ccccc2c1/C=N/NC(=O)CNC(=O)c1ccc2c(c1)OCO2", "activation": "18.3% (inactive)"}, {"smiles": "NC(=O)Nc1ccccc1C(=O)NCCc1ccccc1", "activation": "109% (active)"}, {"smiles": "S=c1[nH]cc(-c2ccc(Cl)cc2)n1-c1ccccc1", "activation": "6.37% (inactive)"}, {"smiles": "O=C(O)c1ccccc1-c1ccccc1C(=O)Nc1ccccc1Br", "activation": "0.17% (inactive)"}, {"smiles": "Cc1nn(-c2ccccc2)c2[nH]c(C(F)(F)F)cc(=O)c12", "activation": "80.4% (active)"}, {"smiles": "CC(C)OC(=O)Cn1nc(C(F)(F)F)c2c1CCCC2", "activation": "-2.63% (inactive)"}, {"smiles": "CCCCCOc1ccc(CSC2=NCCN2)cc1[N+](=O)[O-]", "activation": "6.95% (inactive)"}, {"smiles": "COc1ccccc1CCNC(=O)CSc1nnc2ccc(-c3cccnc3)nn12", "activation": "16.4% (inactive)"}, {"smiles": "CC1CN(C(=O)c2ccc3c(c2)OCO3)OC(c2ccccc2)O1", "note": "(stereo not given)", "activation": "3.64% (inactive)"}, {"smiles": "O=S(=O)(NC1CC1)c1ccc2c3c(cccc13)CC2", "activation": "1.23% (inactive)"}, {"smiles": "Cc1cc(O)c(Sc2ccccc2)c(=O)o1", "activation": "0.97% (inactive)"}, {"smiles": "CNC(=S)NNC(=O)c1oc2nc(-c3ccccc3)cc(-c3ccco3)c2c1N", "activation": "15.9% (inactive)"}, {"smiles": "O=C(N/N=C/c1c[nH]c2ccccc12)c1cc2ccccc2o1", "activation": "99% (active)"}, {"smiles": "COc1cc(NC(=O)COC(=O)CSc2ccc3ccccc3c2)c(C)cc1[N+](=O)[O-]", "activation": "60% (active)"}, {"smiles": "Cc1c(C(=O)Nc2cccc(S(=O)(=O)N3CCOCC3)c2)oc2ccccc12", "activation": "67.5% (active)"}, {"smiles": "O=C(COC(=O)COc1ccccc1F)Nc1cccc(S(=O)(=O)N2CCCCC2)c1", "activation": "0.3% (inactive)"}, {"smiles": "O=[N+]([O-])c1ccc2nc(-c3ccccn3)[nH]c2c1", "activation": "3.58% (inactive)"}, {"smiles": "CCOCCCNc1nc(-c2ccccc2)nc2ccccc12", "activation": "13.5% (inactive)"}, {"smiles": "COc1ccc(OC)c2sc(NC(=O)C3COc4ccccc4O3)nc12", "note": "(stereo not given)", "activation": "50.9% (active)"}, {"smiles": "CC(=O)Nc1ccc(C(=O)Nc2nc(-c3cc(C)n(Cc4ccccc4)c3C)cs2)cc1", "activation": "2.48% (inactive)"}, {"smiles": "C=CCn1c(=NC(=O)c2cccs2)sc2cc(NC(C)=O)ccc21", "activation": "118% (active)"}, {"smiles": "C/C(=N\\NC(=S)NCc1ccccc1)C1CCCCC1", "activation": "3.74% (inactive)"}, {"smiles": "O=C(NC1CCCC1)C1CCN(C(=O)Nc2cccc(Cl)c2)CC1", "activation": "0.72% (inactive)"}, {"smiles": "O=C(COC(=O)c1cccnc1Cl)NC(=O)NC1CCCCC1", "activation": "-1.66% (inactive)"}, {"smiles": "O=C(Cn1nc(Cc2cccnc2)c2ccccc2c1=O)NCC1COc2ccccc2O1", "note": "(stereo not given)", "activation": "0.07% (inactive)"}, {"smiles": "Cc1sc2ncn(CC(=O)NCCCC(=O)N3CCN(c4ccccc4F)CC3)c(=O)c2c1C", "activation": "-0.77% (inactive)"}, {"smiles": "Fc1ccccc1/C=N/n1c(-c2cccnc2)n[nH]c1=S", "activation": "5.29% (inactive)"}, {"smiles": "CCC(C)NC(=O)C1CCC(=O)N1Cc1ccc(C)cc1", "note": "(stereo not given)", "activation": "4.04% (inactive)"}, {"smiles": "Nc1nnn(CC(=O)N/N=C/c2ccccc2)n1", "activation": "0.68% (inactive)"}, {"smiles": "COc1ccc(C(CNC(=O)c2cccc(S(=O)(=O)Nc3ccccc3Cl)c2)N2CCOCC2)cc1", "note": "(stereo not given)", "activation": "8.55% (inactive)"}, {"smiles": "Cc1cccc(C(=O)OCC(=O)NC(C)C2CC3CCC2C3)c1O", "note": "(stereo not given)", "activation": "-0.37% (inactive)"}, {"smiles": "O=C(COC(=O)c1cccc(Cl)c1)NC1CCCCCCC1", "activation": "0.68% (inactive)"}, {"smiles": "O=C(Nc1ccc(Cl)cn1)c1cnn2cccnc12", "activation": "129% (active)"}, {"smiles": "N=c1oc2ccccc2cc1C(=O)NCc1ccccc1", "activation": "-3.55% (inactive)"}, {"smiles": "C/C(=N\\NC(=O)c1ccc2ccccc2c1)c1cccnc1", "activation": "32.5% (inactive)"}, {"smiles": "COc1cc(C(=O)NCc2nnc(SCC(=O)Nc3nc4ccc(C)cc4s3)o2)cc(OC)c1OC", "activation": "-5.66% (inactive)"}, {"smiles": "COc1ccc(CN2CCN(Cc3cn(C)nc3-c3ccccc3)CC2CCO)c(C)c1C", "note": "(stereo not given)", "activation": "2.04% (inactive)"}, {"smiles": "COc1ccccc1C(=O)NC(=S)Nc1ccccc1N1CCCCC1", "activation": "76.4% (active)"}, {"smiles": "Cc1[nH]n(-c2ccccc2)c(=O)c1/C=N/NC(=O)c1ccoc1C", "activation": "24.8% (inactive)"}, {"smiles": "CN1c2ccc([N+](=O)[O-])cc2C(C)(C)C12C=Cc1cc(C(=O)O)ccc1O2", "note": "(stereo not given)", "activation": "0.9% (inactive)"}, {"smiles": "CCOC(OCC)c1ccc(/C=C\\c2nccc(N)n2)cc1", "activation": "2.83% (inactive)"}, {"smiles": "O=C(Nc1ccc(Cl)cc1)N1CCc2[nH]c3ccccc3c2C1", "activation": "25.4% (inactive)"}]}]}
